Measured values taken from PubChem BioAssay (NCATS).
A number with no mark means an inactive call. Results filed as inconclusive are left out. Active and inactive are the calls of the source. Unless noted, calls follow the shape of the dose curve; as a rule, active = well fitted curve in either direction with a large enough effect (not every such curve was filed as active); inconclusive = small, poorly fitted or top-dose-only effect, or another doubt; inactive = flat fitted curve, though single readings scatter.

Tests used:
[1] = AP1 Signaling Pathway (AID 357); conditions: ME-180 AP-1-bla reporter, EGF-induced, beta-lactamase ratio, 5 h; at 17.2 µM (top of the series) unless noted; also: % is scaled to controls: 0 for no effect and ±100 for the full control effect
How it was run: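 Modulation of EGF-driven AP-1 transcription was assessed with a beta-lactamase reporter in ME-180 cells. Compound and EC50 EGF were co-incubated 5 hours at 37 °C before 2.5-hour CCF4 loading at room temperature and dual-emission reading.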

[2] = target: Cytochrome P450 1A2 (Homo sapiens) (UniProt P05177); experiment: p450-cyp1a2 (AID 410; calls by dose curve; also: potency is read from the fitted curve at half-maximal effect;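 as to activity change, negative = inhibition: -100% = full effect of reference inhibitor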)
Sequence of Cytochrome P450 1A2 (Homo sapiens) (P05177 whole entry, looked up): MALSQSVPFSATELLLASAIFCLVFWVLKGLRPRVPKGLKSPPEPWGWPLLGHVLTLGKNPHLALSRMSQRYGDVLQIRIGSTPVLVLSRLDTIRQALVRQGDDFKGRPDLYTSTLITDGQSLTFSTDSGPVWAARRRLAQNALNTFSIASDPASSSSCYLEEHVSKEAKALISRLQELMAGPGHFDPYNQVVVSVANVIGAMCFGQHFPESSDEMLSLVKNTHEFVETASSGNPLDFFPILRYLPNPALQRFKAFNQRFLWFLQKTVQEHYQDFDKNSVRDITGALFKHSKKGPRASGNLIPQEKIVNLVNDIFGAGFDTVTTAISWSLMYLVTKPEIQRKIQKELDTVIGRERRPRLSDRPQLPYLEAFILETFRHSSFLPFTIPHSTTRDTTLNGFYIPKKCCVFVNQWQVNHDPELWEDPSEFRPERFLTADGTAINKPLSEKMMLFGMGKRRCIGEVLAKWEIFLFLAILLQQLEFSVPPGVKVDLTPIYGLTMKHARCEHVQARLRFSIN
How it was run: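 Luminescent readout of luciferin formed from Luciferin-ME by human CYP1A2; data normalized against complete inhibition by 57 uM furafylline. Enzyme 20nM, substrate 100uM at Km, 100mM KPO4 buffer, 60 min reaction at room temperature.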

[3] = Stat Signaling Pathway (AID 446); conditions: ME-180 SIE beta-lactamase reporter, IL-6 stimulated, 5 h; at 17.2 µM (top of the series) unless noted;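 also: ME-180 cervical cancer cells given 40 pM IL-6 alongside compound; SIE-controlled beta-lactamase reporter measured as 460/530 nm FRET emission ratio; % is scaled to controls: 0 for no effect and ±100 for the full control effect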
How it was run: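 IL-6/STAT signaling read in ME-180 cells via an SIE beta-lactamase reporter. Stimulus was 40 pM IL-6 (its AC50) for 5 hrs, so both activation and inhibition register.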

[4] = target: Glucocorticoid receptor (Homo sapiens) (UniProt P04150); experiment: GR-GFP Redistribution (AID 450;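 active = compounds whose dose series gives a full or clear partial fitted curve of increased nuclear translocation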; also: potency is read from the fitted curve at half-maximal effect)
Sequence of Glucocorticoid receptor (Homo sapiens) (P04150 whole entry, looked up, the tested form may be a part): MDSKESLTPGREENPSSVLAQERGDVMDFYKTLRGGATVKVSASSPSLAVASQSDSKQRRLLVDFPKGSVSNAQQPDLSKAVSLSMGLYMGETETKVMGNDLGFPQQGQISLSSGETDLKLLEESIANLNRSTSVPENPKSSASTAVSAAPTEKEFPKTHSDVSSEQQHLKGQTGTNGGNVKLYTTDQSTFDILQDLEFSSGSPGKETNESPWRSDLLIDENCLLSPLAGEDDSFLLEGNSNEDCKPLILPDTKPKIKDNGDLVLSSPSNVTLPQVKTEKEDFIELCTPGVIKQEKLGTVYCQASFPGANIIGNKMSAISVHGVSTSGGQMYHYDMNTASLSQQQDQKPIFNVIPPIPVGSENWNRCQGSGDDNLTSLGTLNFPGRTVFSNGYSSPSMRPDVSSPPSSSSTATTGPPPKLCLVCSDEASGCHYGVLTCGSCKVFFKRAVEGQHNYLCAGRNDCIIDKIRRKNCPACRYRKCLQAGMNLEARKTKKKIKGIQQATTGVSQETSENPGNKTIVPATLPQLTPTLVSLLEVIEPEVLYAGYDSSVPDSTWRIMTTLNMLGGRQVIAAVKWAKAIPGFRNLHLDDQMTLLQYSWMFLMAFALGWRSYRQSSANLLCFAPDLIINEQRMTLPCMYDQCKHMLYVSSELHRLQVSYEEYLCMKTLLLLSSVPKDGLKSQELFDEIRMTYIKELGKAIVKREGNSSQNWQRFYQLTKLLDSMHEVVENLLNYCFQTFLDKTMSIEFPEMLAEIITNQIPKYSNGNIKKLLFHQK

[5] = target: Glucocorticoid receptor (Homo sapiens) (UniProt P04150); experiment: GR-EFC Redistribution (AID 451; calls by dose curve; also: potency is read from the fitted curve at half-maximal effect); conditions: CHO-K1 GR-EFC translocation, beta-gal luminescence, 2 h
How it was run: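 CHO-K1 cells stably expressing nuclear-localized β-gal enzyme acceptor and GR fused C-terminally to the enzyme donor fragment; ligand-driven nuclear translocation restores β-gal by complementation. Compounds titrated up to 46 uM final, 2 h at 37 °C; luminescence read.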

[6] = target: Mitogen-activated protein kinase 10 (Mus musculus) (UniProt Q61831); experiment: JNK3 AlphaScreen Assay (AID 530);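 also: kinase came from lysate of stimulated human HepG2 cells; signal reports phosphorylation of biotinylated GST-cJun 1-79 at Ser73 with 10 µM ATP; % is scaled to controls: 0 for no effect and ±100 for the full control effect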
How it was run: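 Inhibitors reduce antibody binding to phosphorylated biotin-cJun, lowering AlphaScreen luminescence. Lysates from HepG2 cells pre-activated by IL-1beta plus TNF-alpha supplied JNK3; compounds were titrated.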

[7] = target: Cytochrome P450 3A4 (Homo sapiens) (UniProt P08684); experiment: qHTS Assay for Activators of Cytochrome P450 3A4 (AID 885; active = well fitted curve in the direction sought with a large enough effect; an effect the other way counts as inactive or inconclusive; also: nearly all actives have a fitted effect of over 65% in size)
How it was run: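 Quantitative HTS format: compounds preincubated with 20nM human CYP3A4 and Luciferin-PPXE substrate at KM, reaction started by NADPH regeneration, stopped after 60 min, luciferase luminescence read 20 min later.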

[8] = qHTS Assay for Identification of Small Molecule Agonists for Thrombopoietin (TPO) Signaling Pathway (AID 917; active = well fitted curve in the direction sought with a large enough effect; an effect the other way counts as inactive or inconclusive; also: % is scaled to controls: 0 for no effect and ±100 for the full control effect)
How it was run: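 We measured Glycoprotein IIb promoter–luciferase output in IL-3-starved Ba/F3 murine cells expressing the human TPO receptor after 24 hrs at 37 C with compounds and 26 pM TPO.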

[9] = target: Muscarinic acetylcholine receptor M1 (Rattus norvegicus) (UniProt P08482); experiment: qHTS Assay for Antagonists of Acetylcholine Muscarinic M1 Receptor: Kinetic Measurement of Intracellular Calcium Response (AID 943; active = well fitted curve in the direction sought with a large enough effect; an effect the other way counts as inactive or inconclusive;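 also: Fluo-4 calcium signal as peak divided by basal fluorescence over 4 min; nearly all actives have a fitted effect of over 75% in size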)
Sequence of Muscarinic acetylcholine receptor M1 (Rattus norvegicus) (P08482 whole entry, looked up): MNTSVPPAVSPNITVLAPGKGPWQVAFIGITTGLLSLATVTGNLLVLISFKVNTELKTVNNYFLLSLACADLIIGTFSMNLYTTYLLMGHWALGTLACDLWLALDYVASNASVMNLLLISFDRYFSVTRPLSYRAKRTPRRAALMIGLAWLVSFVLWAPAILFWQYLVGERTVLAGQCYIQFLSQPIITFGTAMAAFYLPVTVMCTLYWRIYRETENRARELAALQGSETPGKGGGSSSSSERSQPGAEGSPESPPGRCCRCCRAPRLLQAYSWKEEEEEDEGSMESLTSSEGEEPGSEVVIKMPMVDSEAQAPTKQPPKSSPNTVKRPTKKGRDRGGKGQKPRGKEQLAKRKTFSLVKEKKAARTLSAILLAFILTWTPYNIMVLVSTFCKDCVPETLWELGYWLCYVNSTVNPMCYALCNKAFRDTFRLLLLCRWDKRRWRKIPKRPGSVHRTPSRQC
How it was run: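 Rat M1-CHO cells, 2000/well, overnight → Fluo-4 no-wash dye with probenecid, 1 h 37C → compound 10 min, room temp → basal read 6 s → carbachol EC80 (100 nM) → 4 min kinetic read; peak/basal.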

[10] = target: Muscarinic acetylcholine receptor M1 (Rattus norvegicus) (UniProt P08482); experiment: qHTS Assay for Antagonists of Acetylcholine Muscarinic M1 Receptor: Measurement of IP-One Response (AID 944; active = well fitted curve in the direction sought with a large enough effect; an effect the other way counts as inactive or inconclusive; also: nearly all actives have a fitted effect of over 75% in size)
How it was run: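 M1-CHO (rat), 2000 cells/well, overnight recovery; cpd 10 min; carbachol EC80 (200 nM), 30 min, HEPES buffer + 50 mM LiCl pH 7.4; IP-One HTRF, Ex 337, Em 620/665 nm.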

[11] = target: Pyruvate kinase (Leishmania mexicana) (UniProt Q27686); experiment: qHTS Validation Assay for Inhibitors of Leishmania Mexicana Pyruvate Kinase (AID 945; active = well fitted curve in the direction sought with a large enough effect; an effect the other way counts as inactive or inconclusive;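 also: 0% = DMSO only neutral control wells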)
Sequence of Pyruvate kinase (Leishmania mexicana) (Q27686 2-499 E452W): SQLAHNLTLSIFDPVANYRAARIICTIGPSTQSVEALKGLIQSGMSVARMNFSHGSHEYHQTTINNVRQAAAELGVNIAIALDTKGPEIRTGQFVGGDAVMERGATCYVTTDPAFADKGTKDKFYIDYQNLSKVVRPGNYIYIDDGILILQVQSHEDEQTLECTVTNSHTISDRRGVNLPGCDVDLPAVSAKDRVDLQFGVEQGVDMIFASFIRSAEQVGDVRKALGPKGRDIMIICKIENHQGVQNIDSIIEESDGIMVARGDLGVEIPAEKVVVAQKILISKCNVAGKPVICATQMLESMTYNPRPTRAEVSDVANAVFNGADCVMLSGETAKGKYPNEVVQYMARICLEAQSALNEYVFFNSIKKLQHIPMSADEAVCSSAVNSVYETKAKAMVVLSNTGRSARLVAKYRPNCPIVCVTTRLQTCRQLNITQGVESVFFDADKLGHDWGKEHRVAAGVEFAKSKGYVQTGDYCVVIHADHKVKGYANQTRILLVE
How it was run: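 Read-out: luminescence from PKLight stop/detection reagent, data normalized to DMSO. Reaction: 0.2 nM E451W LmPYK, 0.5 mM PEP, 0.1 mM ADP, pH 7.2, 1 h room temperature.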

[12] = target: Pyruvate kinase PKM (Homo sapiens) (UniProt P14618); experiment: qHTS Assay for Activators of Human Muscle Pyruvate Kinase (AID 954; active = well fitted curve in the direction sought with a large enough effect, not every such curve was filed as active;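 also: 0% = uninhibited enzyme and -100% = no enzyme or full thiadiazolimine inhibition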)
Sequence of Pyruvate kinase PKM (Homo sapiens) (P14618 whole entry, looked up): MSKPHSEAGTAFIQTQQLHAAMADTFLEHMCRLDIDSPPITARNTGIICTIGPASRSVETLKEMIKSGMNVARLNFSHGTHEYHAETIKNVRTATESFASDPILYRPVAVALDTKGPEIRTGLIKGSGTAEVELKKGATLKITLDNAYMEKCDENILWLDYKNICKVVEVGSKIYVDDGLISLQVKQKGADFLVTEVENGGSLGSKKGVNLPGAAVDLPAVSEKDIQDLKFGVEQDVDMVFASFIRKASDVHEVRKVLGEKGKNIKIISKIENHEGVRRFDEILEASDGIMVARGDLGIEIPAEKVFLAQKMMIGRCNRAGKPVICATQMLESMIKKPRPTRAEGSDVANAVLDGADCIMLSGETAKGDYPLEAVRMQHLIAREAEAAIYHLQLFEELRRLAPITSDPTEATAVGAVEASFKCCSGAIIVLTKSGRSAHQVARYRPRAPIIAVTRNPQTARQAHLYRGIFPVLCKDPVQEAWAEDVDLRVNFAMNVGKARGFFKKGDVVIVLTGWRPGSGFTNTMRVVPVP
How it was run: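 Enzyme was run at intermediate activity so both inhibitors and activators could be detected. ATP formed from ADP and PEP by 0.1 nM human PKM2 during a 1 h room-temperature incubation was quantified by coupled luciferase luminescence.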

[13] = target: Alpha-galactosidase A (Homo sapiens) (UniProt P06280); experiment: Counterscreen for Glucocerebrosidase Inhibitors: qHTS Assay for Human alpha-Galactosidase at pH 4.5 (AID 992; active = well fitted curve in the direction sought with a large enough effect; an effect the other way counts as inactive or inconclusive; also: 0% is about no effect)
Sequence of Alpha-galactosidase A (Homo sapiens) (P06280 whole entry, looked up): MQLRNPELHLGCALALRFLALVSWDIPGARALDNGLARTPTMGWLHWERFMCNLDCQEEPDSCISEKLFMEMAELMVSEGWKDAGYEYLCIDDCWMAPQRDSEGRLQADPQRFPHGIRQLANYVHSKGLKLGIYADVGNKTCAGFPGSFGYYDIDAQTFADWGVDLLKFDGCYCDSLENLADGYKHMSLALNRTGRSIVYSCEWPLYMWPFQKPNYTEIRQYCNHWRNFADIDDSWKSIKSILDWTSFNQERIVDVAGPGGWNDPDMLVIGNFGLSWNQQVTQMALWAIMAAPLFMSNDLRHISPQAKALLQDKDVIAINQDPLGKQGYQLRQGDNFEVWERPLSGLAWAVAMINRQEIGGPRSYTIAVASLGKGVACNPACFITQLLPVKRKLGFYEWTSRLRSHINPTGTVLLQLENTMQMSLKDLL
How it was run: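 Read-out is 4-methylumbelliferone fluorescence (365 nm excitation, 440 nm emission) after a pH 10 NaOH/glycine stop. Reactions held 2 nM enzyme and 80 uM substrate at pH 4.5 for 20 min at room temperature.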

[14] = target: 3',5'-cyclic-AMP phosphodiesterase 4B (Homo sapiens) (UniProt Q07343); experiment: qHTS Assay for Inhibitors of PDE-IV (AID 607; active = well fitted activation curve with a large enough effect in the main read-out, with a control signal flat, not every such curve was filed as active; also: % of control where 0% means no effect)
Sequence of 3',5'-cyclic-AMP phosphodiesterase 4B (Homo sapiens) (Q07343 whole entry, looked up): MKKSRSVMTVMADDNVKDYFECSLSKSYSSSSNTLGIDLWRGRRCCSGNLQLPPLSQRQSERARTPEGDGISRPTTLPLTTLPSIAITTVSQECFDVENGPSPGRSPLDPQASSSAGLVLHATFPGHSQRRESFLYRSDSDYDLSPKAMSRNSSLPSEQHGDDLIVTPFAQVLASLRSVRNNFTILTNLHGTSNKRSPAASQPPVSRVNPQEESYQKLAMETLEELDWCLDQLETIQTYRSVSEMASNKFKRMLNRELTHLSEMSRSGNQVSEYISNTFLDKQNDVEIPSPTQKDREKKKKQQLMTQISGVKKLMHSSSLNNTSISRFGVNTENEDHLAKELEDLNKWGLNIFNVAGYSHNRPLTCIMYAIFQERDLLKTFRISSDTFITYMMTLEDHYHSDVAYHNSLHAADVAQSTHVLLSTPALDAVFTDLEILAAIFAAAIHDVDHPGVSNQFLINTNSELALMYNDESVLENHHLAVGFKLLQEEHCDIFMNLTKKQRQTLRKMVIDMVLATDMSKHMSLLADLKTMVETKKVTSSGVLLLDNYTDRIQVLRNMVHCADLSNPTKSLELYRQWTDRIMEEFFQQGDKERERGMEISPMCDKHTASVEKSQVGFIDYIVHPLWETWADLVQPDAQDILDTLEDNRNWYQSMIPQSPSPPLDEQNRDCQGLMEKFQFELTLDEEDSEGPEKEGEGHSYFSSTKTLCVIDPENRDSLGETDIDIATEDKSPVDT
How it was run: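 Live HEK293 cells with a modified cyclic nucleotide-gated (CNG) channel report intracellular cAMP via membrane-potential dye fluorescence (ex 535/em 590 nm). Endogenous PDE-IV was targeted. Compounds were tested at up to 22.9 uM final; RO 20-1724 100 uM served as control.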

[15] = target: Cytochrome P450 2C9 (Homo sapiens) (UniProt P11712); experiment: qHTS Assay for Inhibitors and Substrates of Cytochrome P450 2C9 (AID 883; active = well fitted curve in the direction sought with a large enough effect; an effect the other way counts as inactive or inconclusive; also: % is scaled to controls: 0 for no effect and ±100 for the full control effect; nearly all actives have a fitted effect of over 60% in size)
How it was run: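 Human CYP2C9 (10nM) hydroxylated Luciferin-H (100uM, at its KM) to luciferin in 25mM KPO4. Compound was preincubated 10 min at 37C, then NADPH regeneration started a 60 min reaction at 37C. Luminescence was read after detection reagent, normalized to 57uM sulphaphenazole.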

[16] = target: Cytochrome P450 2C19 (Homo sapiens) (UniProt P33261); experiment: qHTS Assay for Inhibitors and Substrates of Cytochrome P450 2C19 (AID 899; active = well fitted curve in the direction sought with a large enough effect; an effect the other way counts as inactive or inconclusive; also: % is scaled to controls: 0 for no effect and ±100 for the full control effect; nearly all actives have a fitted effect of over 60% in size)
Sequence of Cytochrome P450 2C19 (Homo sapiens) (P33261 whole entry, looked up): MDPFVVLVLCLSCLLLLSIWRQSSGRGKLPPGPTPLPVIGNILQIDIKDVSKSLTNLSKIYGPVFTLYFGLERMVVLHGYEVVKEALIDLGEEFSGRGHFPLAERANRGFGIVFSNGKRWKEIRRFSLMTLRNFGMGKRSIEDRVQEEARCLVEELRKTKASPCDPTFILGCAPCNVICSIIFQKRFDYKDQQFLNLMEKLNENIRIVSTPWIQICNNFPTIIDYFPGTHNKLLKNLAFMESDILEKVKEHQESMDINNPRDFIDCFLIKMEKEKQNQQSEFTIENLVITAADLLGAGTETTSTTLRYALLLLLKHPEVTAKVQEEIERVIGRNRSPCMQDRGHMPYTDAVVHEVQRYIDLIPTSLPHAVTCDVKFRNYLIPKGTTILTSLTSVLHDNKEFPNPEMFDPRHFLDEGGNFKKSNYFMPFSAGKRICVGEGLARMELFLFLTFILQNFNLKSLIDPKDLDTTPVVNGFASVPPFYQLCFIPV
How it was run: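 Human CYP2C19 (5nM) with Luciferin-H EGE at 10uM (its KM) in 50mM KPO4 was preincubated with compound for 10 min at 37C. NADPH regeneration started a 60 min 37C reaction. Luciferin was read by luminescence, normalized to 57uM ketoconazole.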

[17] = qHTS Assay for Identification of Small Molecule Agonists for Hypoxia Response Element Signaling Pathway (AID 914; active = well fitted activation curve with a large enough effect in the signal ratio, with a control signal flat, not every such curve was filed as active; the % refers to the signal ratio; also: % of control where 0% means no effect); conditions: ME-180 (cervical carcinoma) HRE-bla reporter, beta-lactamase ratio, CoCl2, 17 h; activation: stronger effect = higher value
How it was run: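 qHTS titration; ME-180 HRE-bla cells; EC50 CoCl2 co-treatment, 17 h at 37 degrees Celsius; CCF4 dye, ex 405nm, em 460nm and 530nm; %Activity from ratio; AC50.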

[18] = NFAT Signaling Pathway (AID 444); conditions: Jurkat NFAT-bla M1, carbachol, beta-lactamase ratio, 5 h; at 17.2 µM (top of the series) unless noted
How it was run: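 Jurkat cells carrying an NFAT-driven β-lactamase reporter and co-transfected muscarinic M1 receptor were treated with compound plus carbachol (1 uM final, an EC50 level) for 5 h at 37 °C. CCF4 loading followed for 1 h at RT; 460/530 nm ratio gave %activity.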

[19] = target: Guanine nucleotide-binding protein G(i) subunit alpha-1 (Homo sapiens) (UniProt P63096); experiment: qHTS Assay for Inhibitors of RGS12 GoLoco Motif Activity (Green Fluorophore) (AID 879; active = well fitted curve in the direction sought with a large enough effect; an effect the other way counts as inactive or inconclusive;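 also: 0% = labeled peptide with Gαi1 and full inhibition = labeled peptide alone without protein; negative values mean loss of peptide binding seen as reduced polarization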)
Sequence of Guanine nucleotide-binding protein G(i) subunit alpha-1 (Homo sapiens) (P63096 whole entry, looked up): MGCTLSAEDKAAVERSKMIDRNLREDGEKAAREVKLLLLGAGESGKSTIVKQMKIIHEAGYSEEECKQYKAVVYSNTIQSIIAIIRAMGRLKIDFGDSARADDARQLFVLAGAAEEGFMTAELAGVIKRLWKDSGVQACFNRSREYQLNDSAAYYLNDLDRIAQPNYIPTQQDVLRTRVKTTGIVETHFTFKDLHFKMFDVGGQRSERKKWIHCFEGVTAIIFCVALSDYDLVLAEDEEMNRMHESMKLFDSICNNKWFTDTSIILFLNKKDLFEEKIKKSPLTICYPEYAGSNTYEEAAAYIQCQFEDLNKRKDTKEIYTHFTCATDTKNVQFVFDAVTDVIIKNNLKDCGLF
How it was run: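 Fluorescence polarization assay: 50 nM Gαi1 with 10 nM FITC-labeled RGS12 GoLoco peptide in 10 mM Tris pH 7.5, 150 mM NaCl, 0.1 mM GDP, 0.05% NP40, 10 min at room temperature with compound.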

Compound: O=C1[C@@H]2C=CC=CC2=NC(=S)N1CCN1CCC(=C(c2ccc(F)cc2)c2ccc(F)cc2)CC1
- activity change, negative = inhibition [1]: 26.4% [at 38 µM]
- Potency [2]: inactive
- activity, negative = inhibition [3]: 6.96% [at 38 µM]
- Potency [4]: > 46 µM
- Potency [5]: > 46 µM
- Potency [6]: inactive
- Potency [7]: inactive
- Potency [8]: inactive
- Potency [9]: inactive
- Potency [10]: inactive
- Potency [11]: inactive
- outcome [12]: inactive
- outcome [13]: inactive

Compound: CC1(NC[C@@H](O)COc2cccc3[nH]ccc23)CCC(C(C)(C)NC(=O)CBr)CC1 (stereo partly specified)
- activity change, negative = inhibition [1]: 7.03% [at 38 µM]
- Potency [2]: inactive
- activity, negative = inhibition [3]: 18.1% [at 38 µM]
- Potency [4]: > 46 µM
- Potency [5]: > 46 µM
- Potency [14]: inactive
- Potency [15]: inactive
- Potency [16]: inactive

Compound: CC(=O)O[C@]12CC[N@+]3(C)CCCC[C@@H]3[C-]1Nc1ccccc12
- activity change, negative = inhibition [1]: 2.61% [at 7.69 µM]
- activity change, negative = inhibition [2]: -11% [at 11.4 µM]
- activity, negative = inhibition [3]: 1.87% [at 7.69 µM]
- Potency [4]: > 46 µM
- Potency [5]: > 9.22 µM
- activity change, negative = inhibition [6]: 4.94% [at 11.4 µM]
- Potency [14]: inactive
- activation [17]: 4.44%

Compound: CCOC(=O)CC1=C(C(=O)OCC)C(c2ccc(OC)c(OC)c2)C(C#N)=C(N)O1 (stereo unspecified)
- activity change, negative = inhibition [1]: 1.15%
- activity change, negative = inhibition [18]: -21.5%
- activity, negative = inhibition [3]: 5.77%

Compound: COc1cccc(-c2nn3c(-c4ccccn4)nnc3s2)c1
- activity change, negative = inhibition [1]: -5.18%
- activity change, negative = inhibition [18]: -17%
- activity, negative = inhibition [3]: 9.86%
- Potency [4]: > 20.6 µM

Compound: Clc1ccc(C(c2ccc(Cl)cc2)n2cc[n+](C[C@@H](OCc3ccc(Cl)cc3Cl)c3ccc(Cl)cc3Cl)c2)cc1
- activity change, negative = inhibition [1]: -7.48% [at 38 µM]
- Potency [2]: 31.6 µM (active)
- Potency [4]: > 46 µM
- Potency [5]: > 46 µM
- Potency [6]: inactive
- Potency [14]: inactive
- outcome [19]: inactive
- Potency [11]: inactive
- outcome [12]: inactive
- outcome [13]: inactive

Compound: CN1C(=O)C2(c3ccccc31)C1CCCC=C1C(C#N)=C(N)C2(C#N)C#N (stereo unspecified)
- activity change, negative = inhibition [1]: -21.4%
- activity change, negative = inhibition [18]: -15.5%
- activity, negative = inhibition [3]: -7.56%

Compound: CC(=O)OCC(=O)[C@@]1(O)CC[C@H]2[C@@H]3CCC4=CC(=O)C=C[C@]4(C)[C@@]3(Cl)[C@@H](Cl)C[C@@]21C
- activity change, negative = inhibition [1]: 11.8%
- activity change, negative = inhibition [18]: -9%
- activity, negative = inhibition [3]: -0.258%
- Potency [4]: 0.0078 µM (active)

Compound: COc1cc(N2CCCC2)c(OC)cc1/C=c1/sc2nc3ccccc3n2c1=O
- activity change, negative = inhibition [1]: -3.35%
- activity change, negative = inhibition [18]: -23%
- activity, negative = inhibition [3]: -0.381%
